Experimental data as given in PubChem BioAssay (Tox21).
Several values for one entry are separate records, joined by “and”; a condition that tells them apart may be missing. Equal values may be shown once. Results filed as inconclusive are left out. Where a call stands in place of a potency, no number is given. The source holds several records for some structures; these can differ, active in one and inactive in another. Activity calls are given as the source filed them. Unless noted, calls follow the shape of the dose curve; as a rule, active = well fitted curve in the direction sought with a large enough effect in the repeat runs; inconclusive = weak or mixed curves; inactive = no such curve, though single readings can be large; an effect the other way counts as inactive or inconclusive.

Tests used:
[1] = qHTS assay to identify small molecule agonists of the hypoxia (HIF-1) signaling pathway - cell viability counter screen (AID 1224844; calls by dose curve; also: nearly all actives have a fitted effect of over 50% in size; also: potency is read from the fitted curve at half-maximal effect)
In short: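 Cytotoxicity measured by CellTiter-Glo ATP luminescence in the wells also read for beta-lactamase signal. Cells were HRE-bla ME-180 (2,000/well, 0.5% dialyzed FBS), exposed to compounds for 17 h at 37C.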

[2] = qHTS assay to identify small molecule agonists of the hypoxia (HIF-1) signaling pathway (AID 1224846; active = well fitted activation curve with a large enough effect in the signal ratio in the repeat runs, not every such curve was filed as active; the % refers to the signal ratio)
In short: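 Compounds added to ME-180 cells carrying hypoxia-response-element beta-lactamase reporter (0.5% dialyzed FBS, 5 h preplating), 17 h at 37C; agonist activity detected by CCF4-AM B/G FRET read-out.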

[3] = qHTS assay to identify small molecule antagonists of the estrogen related receptor (ERR) signaling pathway from Tox21 library (AID 1224848); also: nearly all actives have a fitted effect of over 50% in size; also: potency is read from the fitted curve at half-maximal effect
In short: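 Quantitative high-throughput format: ERR reporter cells (2,000/well) pre-incubated 6 h, treated 18 h at 37 C with compounds in DMSO alongside positive and negative controls, then read by ONE-Glo luminescence.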

[4] = qHTS assay to identify small molecule agonists of the estrogen related receptor (ERR) signaling pathway from Tox21 library (AID 1224849; calls by dose curve; also: nearly all actives have a fitted effect of over 15% in size); conditions: ERR reporter cell line, ONE-Glo luciferase, 18 h
In short: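 Luminescent agonist read-out (One-Glo, 30-minute room-temperature incubation) following 18-hour compound treatment at 37 C of the ERR cell line, which had been plated 6 hours before dosing.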

[5] = qHTS RealTime-Glo MT Cell Viability Assay in HepG2 cells - 24 hour (AID 1224867); also: nearly all actives have a fitted effect of over 50% in size; also: potency is read from the fitted curve at half-maximal effect
In short: (§1)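 HepG2 cells were seeded at 600 cells/well together with NanoLuc luciferase and a cell-permeant prosubstrate, preincubated 5 h at 37 C/5% CO2, then pin-dosed with compounds in DMSO. Nonlytic luminescence from viable cells was read at each time point.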

[6] = qHTS RealTime-Glo MT Cell Viability Assay in HEK293 cells - 32 hour (AID 1224868); also: nearly all actives have a fitted effect of over 50% in size; also: potency is read from the fitted curve at half-maximal effect
In short: (§2)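 HEK293 cells were seeded at 600 cells/well together with NanoLuc luciferase and cell-permeant prosubstrate, preincubated 5 h at 37 C/5% CO2, then given compound in DMSO by pintool. Luminescence from viable-cell prosubstrate reduction was read repeatedly over 40 h.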

[7] = qHTS RealTime-Glo MT Cell Viability Assay in HepG2 cells - 40 hour (AID 1224870); also: nearly all actives have a fitted effect of over 50% in size; also: potency is read from the fitted curve at half-maximal effect
In short: (§3)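 HepG2 cells (600/well) mixed with RealTime-Glo MT reagent, settled 5 h at 37 C/5% CO2 before compound addition. Nonlytic NanoLuc luminescence from viable-cell prosubstrate reduction read repeatedly during 40 h treatment at 37 C.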

[8] = A CellTox Green Cytotoxicity Assay to monitor cytotoxicity in HEK293 cells - 40 hour (AID 1224871); also: nearly all actives have a fitted effect of over 45% in size; also: potency is read from the fitted curve at half-maximal effect
In short: (§4)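 Fluorescence from a DNA-binding dye excluded by viable cells was measured repeatedly in the same HEK293 wells (600 cells/well) during continuous compound exposure at 37 C. Each assay gives one read point: 0, 8, 16, 24, 32 or 40 h.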

[9] = qHTS RealTime-Glo MT Cell Viability Assay in HEK293 cells - 16 hour (AID 1224872); also: nearly all actives have a fitted effect of over 50% in size; also: potency is read from the fitted curve at half-maximal effect
In short: as §2

[10] = qHTS RealTime-Glo MT Cell Viability Assay in HepG2 cells - 8 hour (AID 1224873); also: nearly all actives have a fitted effect of over 55% in size; also: potency is read from the fitted curve at half-maximal effect
In short: as §3

[11] = qHTS RealTime-Glo MT Cell Viability Assay in HEK293 cells - 40 hour (AID 1224874); conditions: RealTime-Glo luminescence; max response: stronger effect = lower value; also: nearly all actives have a fitted effect of over 50% in size; also: potency is read from the fitted curve at half-maximal effect
In short: (§5)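 Luminescence, which tracks viable cell number through reduction of the prosubstrate to a NanoLuc substrate, was read over continuous 37 C culture. Cells (600/well) were premixed with reagent and rested 5 h before 23 nL of compound in DMSO was pinned.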

[12] = A CellTox Green Cytotoxicity Assay to monitor cytotoxicity in HEK293 cells - 24 hour (AID 1224875); also: nearly all actives have a fitted effect of over 45% in size; also: potency is read from the fitted curve at half-maximal effect
In short: as §4

[13] = A CellTox Green Cytotoxicity Assay to monitor cytotoxicity in HepG2 cells - 16 hour (AID 1224876); also: nearly all actives have a fitted effect of over 45% in size; also: potency is read from the fitted curve at half-maximal effect
In short: (§6)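 Real-time cytotoxicity: fluorescence of a cell-impermeant cyanine dye binding DNA of dead HepG2 cells, measured repeatedly (0–40 h) during compound exposure at 37 C. Cells seeded 600/well with reagent, dosed after 5 h.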

[14] = qHTS RealTime-Glo MT Cell Viability Assay in HepG2 cells - 32 hour (AID 1224877); also: nearly all actives have a fitted effect of over 55% in size; also: potency is read from the fitted curve at half-maximal effect
In short: as §1

[15] = A CellTox Green Cytotoxicity Assay to monitor cytotoxicity in HepG2 cells - 24 hour (AID 1224878); also: nearly all actives have a fitted effect of over 45% in size; also: potency is read from the fitted curve at half-maximal effect
In short: as §6

[16] = A CellTox Green Cytotoxicity Assay to monitor cytotoxicity in HepG2 cells - 40 hour (AID 1224879); also: nearly all actives have a fitted effect of over 40% in size; also: potency is read from the fitted curve at half-maximal effect
In short: as §6

[17] = qHTS RealTime-Glo MT Cell Viability Assay in HEK293 cells - 0 hour (AID 1224880); also: nearly all actives have a fitted effect of over 45% in size; also: potency is read from the fitted curve at half-maximal effect
In short: as §5

[18] = qHTS assay to identify small molecule agonists of H2AX (AID 1224845; active = well fitted activation curve with a large enough effect in the signal ratio in the repeat runs, not every such curve was filed as active; the % refers to the signal ratio; also: potency is read from the fitted curve at half-maximal effect)
In short: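 Wild-type CHO-K1 cells, plated overnight, exposed 3hr at 37C to 15 concentrations (0.76% DMSO final). Lysed, then HTRF anti-pH2AX (S139) cryptate and anti-H2AX-d2 antibodies, 24 hr room temperature; 665/620 nm emission read.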

[19] = qHTS assay to identify small molecule agonists of H2AX - cell viability counter screen (AID 1224847; calls by dose curve; also: nearly all actives have a fitted effect of over 30% in size; also: potency is read from the fitted curve at half-maximal effect)
In short: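 Cells plated first: CHO-K1, 1000 per well in 10% FBS medium, incubated overnight at 37C. Then 15-point compound titration added (final DMSO 0.76%) for 3 hr. Finally CellTiter-Glo added and luminescence read.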

[20] = A CellTox Green Cytotoxicity Assay to monitor cytotoxicity in HEK293 cells - 0 hour (AID 1224869); also: nearly all actives have a fitted effect of over 50% in size
In short: as §4

[21] = at 92.4 µM (top of the series) unless noted

In the case of `Nc1ccc2cc(S(=O)(=O)O)cc(O)c2c1N=Nc1ccccc1C(F)(F)F`, the Potency [1] is reported as “inactive”, the Potency [2] is reported as “inactive” and the Potency [3] is reported as “inactive”. For the same molecule, the activity change, positive = activation [4, 21] was 0.11% (inactive), the Potency [5] was “inactive” and the Potency [6] was “inactive”. For the same molecule, the Potency [7] was “inactive”, the Potency [8] was “inactive” and the Potency [9] was “inactive”. The Potency [10] was “inactive”, the max response [11] was 0.853% (inactive) and the Potency [12] was “inactive”. The Potency [13] was “inactive”, the Potency [14] was “inactive” and the Potency [15] was “inactive”. For the same molecule, the Potency [16] was “inactive” and the Potency [17] was “inactive”.

For `CCOC(=O)O[C@H](C)OC(=O)c1ccc2c(c1)cc(C(=O)NC1CCN(C(C)C)CC1)n2Cc1cc(-c2ccc(Cl)s2)on1`, the Potency [1] was 28.9 µM (active), the Potency [18] was 42 µM (active) and the Potency [19] was 37.5 µM (active). The Potency [5] was 11.5 µM (active), the Potency [6] was 11.5 µM (active) and the Potency [7] was 10.2 µM (active). For the same molecule, the Potency [8] was 18.2 µM (active), the Potency [9] was 10.2 µM (active) and the Potency [10] was 16.2 µM (active). For the same molecule, the Potency [11] was 11.5 µM (active), the Potency [12] was 20.4 µM (active) and the Potency [13] was 11.5 µM (active). For the same molecule, the Potency [14] was 10.2 µM (active), the Potency [15] was 11.5 µM (active) and the Potency [16] was 10.2 µM (active). The Potency [17] was “inactive”.

With `CC(=O)SC[C@@H](Cc1ccccc1)C(=O)NCC(=O)OCc1ccccc1` the Potency [1] was “inactive”, the Potency [18] was “inactive” and the Potency [19] was “inactive”. The Potency [5] was “inactive”, the Potency [6] was “inactive” and the Potency [7] was “inactive”. The Potency [8] was “inactive”, the Potency [9] was “inactive” and the Potency [10] was “inactive”. For the same molecule, the max response [11] was 0.0146% (inactive), the Potency [12] was “inactive” and the Potency [14] was “inactive”. For the same molecule, the Potency [15] was “inactive”, the Potency [16] was “inactive” and the Potency [17] was “inactive”.

In the case of `CCc1cc(Cc2cc(CC)c(N)c(CC)c2)cc(CC)c1N`, the Potency [1] is reported as “inactive”, the Potency [2] is reported as “inactive” and the Potency [19] is reported as 89.8 µM (active). The Potency [3] was 27.3 µM (active), the activity change, positive = activation [4, 21] was -60.8% (inactive) and the Potency [5] was “inactive”. The Potency [6] was 38.9 µM (active), the Potency [20] was “inactive” and the Potency [7] was “inactive”. The Potency [8] was “inactive”, the Potency [9] was 24.5 µM (active) and the Potency [10] was “inactive”. The Potency [11] was 27.5 µM (active), the Potency [12] was “inactive” and the Potency [13] was “inactive”. The Potency [14] was “inactive” and the Potency [15] was “inactive”.

In the case of `Cc1cccc(N(C)C(=S)Oc2ccc3c(c2)C2CCC3C2)c1` (stereo not given), the Potency [1] is reported as “inactive”, the Potency [18] is reported as “inactive” and the Potency [3] is reported as “inactive”. For the same molecule, the activity change, positive = activation [4, 21] was -2.97% [at 42.5 µM] (inactive), the Potency [5] was “inactive” and the Potency [6] was “inactive”. The Potency [20] was “inactive”, the Potency [7] was “inactive” and the Potency [8] was “inactive”. The Potency [9] was “inactive”, the Potency [10] was “inactive” and the max response [11] was -13.2% (inactive). For the same molecule, the Potency [12] was “inactive”, the Potency [13] was “inactive” and the Potency [16] was “inactive”. For the same molecule, the Potency [17] was “inactive”.

For `C[C@]12CCC(=O)C=C1CC[C@@H]1[C@@H]2[C@@H](O)C[C@@]2(C)[C@H]1CC[C@]2(O)C(=O)COC(=O)CCC(=O)O`, the Potency [1] was “inactive”, the Potency [18] was “inactive” and the Potency [19] was “inactive”. For the same molecule, the Potency [5] was “inactive”, the Potency [6] was “inactive” and the Potency [20] was “inactive”. For the same molecule, the Potency [7] was “inactive”, the Potency [8] was “inactive” and the Potency [9] was “inactive”. For the same molecule, the Potency [10] was “inactive”, the max response [11] was -8.8% (inactive) and the Potency [12] was “inactive”. The Potency [13] was “inactive”, the Potency [14] was “inactive” and the Potency [16] was “inactive”. For the same molecule, the Potency [17] was 10.7 µM (active).

In the case of `Clc1ccccc1C(c1ccccc1)(c1ccccc1)n1ccnc1`, the Potency [1] is reported as 21.9 µM (active), the Potency [19] is reported as 40.1 µM (active) and inactive and the Potency [3] is reported as 3.86 µM (active) and 11.9 µM (active). For the same molecule, the activity change, positive = activation ([4]; at 42.5 µM (top of the series)) was -60.3% (inactive), the activity change, positive = activation ([4]; at 92.4 µM (top of the series)) was -72.6% (inactive) and the Potency [5] was 21.9 µM (active) and inactive. The Potency [20] was “inactive”, the Potency [7] was 24.5 µM (active) and inactive and the Potency [8] was 43.6 µM (active) and inactive. The Potency [9] was 27.5 µM (active), the Potency [10] was 27.5 µM (active) and inactive and the Potency [11] was 19.5 µM (active) and 6.74 µM (active). For the same molecule, the Potency [13] was 38.9 µM (active) and inactive, the Potency [14] was 24.5 µM (active) and inactive and the Potency [15] was 21.9 µM (active) and inactive. The Potency [16] was 21.9 µM (active) and inactive and the Potency [17] was “inactive”.

For `Nc1c2ccccc2nc2ccccc12`, the Potency [1] was 13.6 µM (active), the Potency [18] was 88.6 µM (active) and the Potency [3] was 2.69 µM (active). For the same molecule, the Potency [20] was “inactive”, the Potency [7] was 24.2 µM (active) and 13.4 µM (active) and the Potency [8] was 24.2 µM (active). For the same molecule, the Potency [9] was 19.2 µM (active), the Potency [11] was 4.83 µM (active) and 2.39 µM (active) and the Potency [13] was “inactive and 13.4 µM (active)”. For the same molecule, the Potency [14] was 24.2 µM (active) and 10.7 µM (active), the Potency [16] was 10.8 µM (active) and 10.7 µM (active) and the Potency [17] was “inactive”.

For `Oc1ccc2cc(SSc3ccc4cc(O)ccc4c3)ccc2c1`, the Potency [1] was “inactive”, the Potency [2] was “inactive” and the Potency [19] was 89.9 µM (active). For the same molecule, the Potency [3] was 61.2 µM (active) and 54.5 µM (active), the activity change, positive = activation [4, 21] was -64.5% (inactive) and -58.9% (inactive) and the Potency [5] was “inactive”. For the same molecule, the Potency [7] was “inactive”, the Potency [8] was 49 µM (active) and 24.5 µM (active) and the Potency [9] was 49 µM (active). The Potency [10] was “inactive”, the Potency [11] was 55 µM (active) and the Potency [13] was “inactive”. The Potency [14] was “inactive”, the Potency [15] was “inactive” and the Potency [16] was “inactive and 21.9 µM (active)”. The Potency [17] was “inactive”.

With `CC1(C)CCC(C)(C)c2cc(C(=O)Nc3ccc(C(=O)O)cc3)ccc21` the Potency [1] was “inactive”, the Potency [2] was “inactive” and the activity change, positive = activation [4, 21] was -24.2% (inactive). For the same molecule, the Potency [5] was “inactive”, the Potency [6] was “inactive” and the Potency [20] was “inactive”. The Potency [7] was “inactive”, the Potency [9] was “inactive” and the Potency [10] was “inactive”. For the same molecule, the max response [11] was -14.6% (inactive) and the Potency [14] was “inactive”.

With `CN(C/C=C/C#CC(C)(C)C)Cc1cccc2ccccc12` the Potency [1] was “inactive”, the Potency [2] was “inactive” and the Potency [19] was 55.2 µM (active). For the same molecule, the Potency [5] was “inactive”, the Potency [20] was “inactive” and the Potency [7] was “inactive”. The Potency [10] was “inactive”, the Potency [13] was “inactive” and the Potency [14] was “inactive”. The Potency [15] was “inactive”, the Potency [16] was “inactive” and the Potency [17] was “inactive”.
